In PubChem BioAssay (Tox21):
Several values for one entry are separate records, joined by “and”; a condition that tells them apart may be missing. Equal values may be shown once. Activity calls are given as the source filed them. Calls follow the shape of the dose curve; as a rule, active = well fitted curve in the direction sought with a large enough effect in the repeat runs; inconclusive = weak or mixed curves; inactive = flat fitted curve, though single readings scatter.

Assay: qHTS assay to test for compound auto fluorescence at 535 nm (green) in HEK293 cells (AID 720680)
Conditions: green autofluorescence 485/535 nm; series mostly up to 91.3 µM; fluorescence, % of fluorescein: at the top concentration
% is scaled to controls: 0 for no effect and ±100 for the full control effect.

| Compound | fluorescence, % of fluorescein | outcome |
| --- | --- | --- |
| OCCC1CCCCN1 (configuration not stated) | -0.143% (inactive) |  |
| Oc1ccc(Sc2ccc(O)cc2)cc1 | 0.056% (inactive) |  |
| CCCC[C@H]1CN(CC2CCOCC2)C(=O)OC12CCN(C1(C)CCN(C(=O)c3c(C)ncnc3C)CC1)CC2 | 0.0764% (inactive) |  |
| O=C(O)COC(=O)Cc1ccccc1Nc1c(Cl)cccc1Cl | 0.0784% [at 18.6 µM] (inactive) |  |
| Cc1cc(C)c(S(=O)(=O)O)cc1N=Nc1cc(S(=O)(=O)O)c2ccccc2c1O | -0.98% (inactive) |  |
| CN1CCC(OC(c2ccccc2)c2ccccc2)CC1 | -0.132% [at 18.6 µM] (inactive) |  |
| c1ccc(OCc2ccc(CCCN3CCOCC3)cc2)cc1 | -0.0117% [at 46 µM] (inactive) |  |
| N#Cc1c(F)cccc1F | -0.0844% (inactive) |  |
| CCOc1nc2cccc(C(=O)O)c2n1Cc1ccc(-c2ccccc2-c2nn[nH]n2)cc1 | 0.149% [at 46 µM] (inactive) |  |
| NC(N)=NN=C(/C=C/c1ccc([N+](=O)[O-])o1)/C=C/c1ccc([N+](=O)[O-])o1 | -0.125% [at 46 µM] (inactive) |  |
| Cc1ccccn1 |  | inactive |
| NC1CCN(c2nc3c(cc2F)c(=O)c(C(=O)O)cn3-c2ccc(F)cc2F)C1 (configuration not stated) | 0.0226% [at 46 µM] (inactive) |  |
| CCCCCCOC(=O)CCC | 0.0732% (inactive) |  |
| COc1cc(C(C)(C)C)c(O)c(C(C)(C)C)c1 | 0.0331% (inactive) |  |
| CC(C)c1cccc(C(C)C)c1NC(=O)NS(=O)(=O)c1cc(C(C)(C)O)co1 | -0.0022% (inactive) |  |
| O=C(O)C(c1ccc(Cl)cc1)c1ccc(Cl)cc1 | 0.0396% (inactive) |  |
| COCCCCCCCCOCCC[Si](C)(O[Si](C)(C)C)O[Si](C)(C)C | -0.0635% (inactive) |  |
| CC(Cc1cccc(C(F)(F)F)c1)NCCOC(=O)c1ccccc1 (configuration not stated) | 0.0379% [at 46 µM] (inactive) |  |
| O=C(/C=C/c1ccc(O)c(O)c1)O[C@@H]1C[C@](O)(C(=O)O)C[C@@H](O)[C@H]1O | -0.0889% [at 95.7 µM] (inactive) |  |
| O=C1[C@H](CC[C@H](O)c2ccc(F)cc2)[C@@H](c2ccc(O)cc2)N1c1ccc(F)cc1 | 0.0303% [at 46 µM] (inactive) |  |

| Compound | fluorescence, % of fluorescein | outcome |
| --- | --- | --- |
| NC[C@H]1O[C@H](O[C@H]2[C@H](O)[C@@H](O[C@H]3O[C@H](CO)[C@@H](O)[C@H](N)[C@H]3O)[C@H](N)C[C@@H]2N)[C@H](O)[C@@H](O)[C@@H]1O | -0.0192% [at 18.6 µM] (inactive) and 0.0982% [at 3.72 µM] (inactive) |  |
| CC(C)(C)c1cc(O)c(C(C)(C)C)cc1O | 0.147% (inactive) |  |
| CCOC(=O)[C@H](CCc1ccccc1)N[C@H]1CCc2ccccc2N(CC(=O)O)C1=O | 0.0211% [at 46 µM] (inactive) |  |
| C=C(C)C(=O)OCCN(C)C | -0.114% (inactive) |  |
| S=C(S)NCCNC(=S)S | -0.027% (inactive) |  |
| Cc1ccc(C(C)c2ccc(C)c(C)c2)cc1C | 0.0079% (inactive) |  |
| CCCCOC(=O)/C=C\C(=O)OCCCC | -0.0029% [at 95.7 µM] (inactive) |  |
| CC(C)(C)C1CCCCC1O (configuration not stated) | -0.0366% (inactive) |  |
| O=C(O)Cc1cc(I)c(Oc2ccc(O)c(I)c2)c(I)c1 |  | inactive |
| CN1CCC(=C2c3ccccc3C=Cc3ccccc32)CC1 | -0.0054% [at 46 µM] (inactive) |  |
| N[C@H]1C(O)O[C@H](CO)[C@H](O)[C@@H]1O (some centres not stated) | -0.0399% (inactive) |  |
| CC1CCc2cc(F)cc3c(=O)c(C(=O)O)cn1c23 (configuration not stated) | -0.0717% [at 46 µM] (inactive) |  |
| CN(c1nccc(=O)[nH]1)C1CCN(c2nc3ccccc3n2Cc2ccc(F)cc2)CC1 | -0.215% [at 46 µM] (inactive) |  |
| Cc1cccc(C(C)(C)C)c1O | -0.0495% (inactive) |  |
| C=Cc1c(C)c2cc3[nH]c(cc4nc(cc5nc(cc1[nH]2)C(C)=C5CCC(=O)O)C(CCC(=O)O)=C4C)c(C)c3C=C | 0.0399% [at 46 µM] (inactive) |  |
| CCCCCC/C=C/C=O | 0.0978% (inactive) |  |
| NC(=S)N/N=C/c1cccnc1 | -0.0747% [at 46 µM] (inactive) |  |
| Nc1nc(N)c2nc(CNc3ccc(C(=O)N[C@@H](CCC(=O)O)C(=O)O)cc3)cnc2n1 |  | inactive |
| CCOc1cc(OCC)c(C(=O)CCC(=O)O)cc1OCC | -0.0088% [at 46 µM] (inactive) |  |

Assay: qHTS assay to test for compound auto fluorescence at 460 nm (blue) in HEK293 cell free culture (AID 720681); also: potency is read from the fitted curve at half-maximal effect
Conditions: cell-free medium, autofluorescence 405/460 nm (blue); series mostly up to 91.3 µM; fluorescence, % of fluorescent control: at the top concentration
Method in brief: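 Blue fluorescence (Ex 405/Em 460 nm, triamterene-equivalent) was read immediately after pin transfer of compound or DMSO into medium (DMEM, 10% FBS) without cells.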

| Compound | fluorescence, % of fluorescent control | Potency |
| --- | --- | --- |
| OCCC1CCCCN1 (configuration not stated) | 0.0915% (inactive) |  |
| Oc1ccc(Sc2ccc(O)cc2)cc1 | -0.0436% (inactive) |  |
| CCCC[C@H]1CN(CC2CCOCC2)C(=O)OC12CCN(C1(C)CCN(C(=O)c3c(C)ncnc3C)CC1)CC2 | 0.301% (inactive) |  |
| O=C(O)COC(=O)Cc1ccccc1Nc1c(Cl)cccc1Cl | 0.0686% [at 18.6 µM] (inactive) |  |
| Cc1cc(C)c(S(=O)(=O)O)cc1N=Nc1cc(S(=O)(=O)O)c2ccccc2c1O | -1.09% (inactive) |  |
| CN1CCC(OC(c2ccccc2)c2ccccc2)CC1 | -0.231% [at 18.6 µM] (inactive) |  |
| c1ccc(OCc2ccc(CCCN3CCOCC3)cc2)cc1 | 0.01% [at 46 µM] (inactive) |  |
| N#Cc1c(F)cccc1F | -0.18% (inactive) |  |
| CCOc1nc2cccc(C(=O)O)c2n1Cc1ccc(-c2ccccc2-c2nn[nH]n2)cc1 | -0.026% [at 46 µM] (inactive) |  |
| NC(N)=NN=C(/C=C/c1ccc([N+](=O)[O-])o1)/C=C/c1ccc([N+](=O)[O-])o1 | -0.269% [at 46 µM] (inactive) |  |
| Cc1ccccn1 | 0.0124% [at 46 µM] (inactive) |  |
| NC1CCN(c2nc3c(cc2F)c(=O)c(C(=O)O)cn3-c2ccc(F)cc2F)C1 (configuration not stated) | 0.0345% [at 46 µM] (inactive) |  |
| CCCCCCOC(=O)CCC | -0.0433% (inactive) |  |
| COc1cc(C(C)(C)C)c(O)c(C(C)(C)C)c1 | 0.119% (inactive) |  |
| CC(C)c1cccc(C(C)C)c1NC(=O)NS(=O)(=O)c1cc(C(C)(C)O)co1 | -0.363% (inactive) |  |
| O=C(O)C(c1ccc(Cl)cc1)c1ccc(Cl)cc1 | -0.156% (inactive) |  |
| COCCCCCCCCOCCC[Si](C)(O[Si](C)(C)C)O[Si](C)(C)C | -0.0995% (inactive) |  |
| CC(Cc1cccc(C(F)(F)F)c1)NCCOC(=O)c1ccccc1 (configuration not stated) | -0.0169% [at 46 µM] (inactive) |  |
| O=C(/C=C/c1ccc(O)c(O)c1)O[C@@H]1C[C@](O)(C(=O)O)C[C@@H](O)[C@H]1O | 7.65% [at 95.7 µM] (inactive) |  |

| Compound | fluorescence, % of fluorescent control | Potency |
| --- | --- | --- |
| O=C1[C@H](CC[C@H](O)c2ccc(F)cc2)[C@@H](c2ccc(O)cc2)N1c1ccc(F)cc1 | -0.0421% [at 46 µM] (inactive) |  |
| NC[C@H]1O[C@H](O[C@H]2[C@H](O)[C@@H](O[C@H]3O[C@H](CO)[C@@H](O)[C@H](N)[C@H]3O)[C@H](N)C[C@@H]2N)[C@H](O)[C@@H](O)[C@@H]1O | 0.0354% [at 18.6 µM] (inactive) and -0.129% [at 3.72 µM] (inactive) |  |
| CC(C)(C)c1cc(O)c(C(C)(C)C)cc1O | 0.127% (inactive) |  |
| C=C(C)C(=O)OCCN(C)C | 0.0092% (inactive) |  |
| S=C(S)NCCNC(=S)S | -0.0554% (inactive) |  |
| Cc1ccc(C(C)c2ccc(C)c(C)c2)cc1C | -0.0326% (inactive) |  |
| CCCCOC(=O)/C=C\C(=O)OCCCC | 0.0143% [at 95.7 µM] (inactive) |  |
| CC(C)(C)C1CCCCC1O (configuration not stated) | 0.0635% (inactive) |  |
| O=C(O)Cc1cc(I)c(Oc2ccc(O)c(I)c2)c(I)c1 |  | inactive |
| CN1CCC(=C2c3ccccc3C=Cc3ccccc32)CC1 | -0.0057% [at 46 µM] (inactive) |  |
| N[C@H]1C(O)O[C@H](CO)[C@H](O)[C@@H]1O (some centres not stated) | 0.0496% (inactive) |  |
| CC1CCc2cc(F)cc3c(=O)c(C(=O)O)cn1c23 (configuration not stated) | -0.0354% [at 46 µM] (inactive) |  |
| CN(c1nccc(=O)[nH]1)C1CCN(c2nc3ccccc3n2Cc2ccc(F)cc2)CC1 | 0.011% [at 46 µM] (inactive) |  |
| Cc1cccc(C(C)(C)C)c1O | -0.0553% (inactive) |  |
| C=Cc1c(C)c2cc3[nH]c(cc4nc(cc5nc(cc1[nH]2)C(C)=C5CCC(=O)O)C(CCC(=O)O)=C4C)c(C)c3C=C | 0.228% [at 46 µM] (inactive) |  |
| CCCCCC/C=C/C=O | 0.165% (inactive) |  |
| NC(=S)N/N=C/c1cccnc1 | -0.048% [at 46 µM] (inactive) |  |
| Nc1nc(N)c2nc(CNc3ccc(C(=O)N[C@@H](CCC(=O)O)C(=O)O)cc3)cnc2n1 |  | 39.8 µM (active) |
| CCOc1cc(OCC)c(C(=O)CCC(=O)O)cc1OCC | -0.114% [at 46 µM] (inactive) |  |
